According to PubChem BioAssay AID651558 (National Center for Advancing Translational Sciences (NCATS), 2012):
Several values for one entry are separate records, joined by “and”; a condition that tells them apart may be missing. Equal values may be shown once. The whole screen tested about 1,200 compounds, of which about 480 (40%) were called active. Not shown: some 29% with an inconclusive outcome. Calls follow the shape of the dose curve; as a rule, active = well fitted inhibition curve with a large enough effect; inconclusive = small, poorly fitted or top-dose-only effect; inactive = no such curve, though single readings can be large or run the other way. Some of the results follow.

assay: qHTS Assay to Find Inhibitors of Chronic Active B-Cell Receptor Signaling: Hit Validation in Primary Screen; conditions: ABC-DLBCL IkB-luc/CBR ratio luminescence, 4 h; series mostly up to 46.1 µM; also: nearly all actives have a fitted effect of over 75% in size
Summary of the method: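 TMD8 ABC-DLBCL cells carrying doxycycline-inducible IkBa-green luciferase fusion and free red luciferase, 0.5% FBS, dosed 46 uM–3 nM with doxycycline for 4 h at 37C. Green/red luminescence ratio normalized to basal and 10 uM MG-132.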
Potency is read from the fitted curve at half-maximal effect.

Potency, active:
COc1ccc(/C=C/C(=O)c2cc(F)ccc2OC(=O)c2ccc(OC)c(OC)c2)cc1OC 23.1 µM, COc1ccc2c(c1)C(C)=CC(C)(C)N2S(=O)(=O)c1ccc(Br)cc1 3.26 µM, COc1ccc(/C=C/C(=O)Nc2ccc(-n3nncc3-c3ccc(OC)c(OC)c3)cc2)cc1OC 2.31 µM, Nc1nc(SCc2nc(-c3ccccc3)no2)[nH]c(=O)c1-c1ccccc1 20.6 µM, C=CCNc1ncnc2c1ncn2C1OC(CO)C(O)C1O (centres undefined) 23.1 µM, COc1cc(/C=C/c2ccc3cccc(O)c3n2)cc(OC)c1OC 18.4 µM, CCOCCOC(=O)c1[nH]c2c(c1C)C(=O)CC(c1cccs1)C2 (centres undefined) 2.59 µM, CCC1=Nc2cc(C(=O)NCc3cccnc3)ccc2Sc2ccc(C)cc21 18.4 µM, CCOc1ccccc1C1CC(=O)Nc2cc3c(cc21)OCCO3 (centres undefined) 10.3 µM, Cc1ccc(N2C(=O)c3cccc4c(N)ccc(c34)C2=O)c2cccnc12 0.461 µM, CC[C@]1(O)C[C@@H]2CN(CCc3c([nH]c4ccccc34)[C@@](C(=O)OC)(c3cc4c(cc3OC)N(C)[C@H]3[C@@](O)(C(=O)OC)[C@H](OC(C)=O)[C@]5(CC)C=CCN6CC[C@]43[C@@H]65)C2)C1 0.0461 µM, COc1cccc(/C=N/NC(=O)c2[nH]nc3c2CCc2ccccc2-3)c1O 20.6 µM, CC(C)Oc1ccccc1C1CC(=O)Nc2cc3c(cc21)OCCO3 (centres undefined) 8.2 µM, C/C(Cl)=C\Cn1c(O)c(N=NC(N)=S)c2cc(Br)ccc21 14.6 µM, Cc1ccc(C(=O)c2cc([N+](=O)[O-])ccc2N2CCCCC2)cc1C 6.51 µM, COc1cc(/C=C/c2ccc3cccc(O)c3n2)cc(Br)c1OC 20.6 µM, CCc1ccc(/C=N/NC(=O)c2cc(-c3ccncc3)nc3ccccc23)s1 8.2 µM, COc1ccc(Nc2nc(-c3c(C)nc4ncccn34)cs2)cc1 2.31 µM, N#CC1=C(N)Oc2cc(N)ccc2C1c1cccc(Br)c1 (centres undefined) 4.11 µM, COc1cc(OC)c(OC)cc1/C=C/C(=O)c1ccc(NS(=O)(=O)c2ccc(C)cc2)cc1 13 µM, CN(C)c1ccc(-c2nn3c(-c4ccccc4Cl)nnc3s2)cc1 2.91 µM, ClC(Cl)(Cl)c1nc2ccccc2n2nncc12 18.4 µM, Cc1ccsc1/C=N/NC(=O)c1cc(-c2ccncc2)nc2ccccc12 1.64 µM, Cc1ccc(S(=O)(=O)Cc2ccc(C(=O)N3CCN(c4cccc(C)c4C)CC3)o2)cc1 5.17 µM and 20.6 µM, COc1cc2c(c(OC)c1OC)-c1ccc(OC)c(=O)cc1C(NC(C)=O)CC2 (centres undefined) 0.206 µM, CCC1=Nc2cc(C(=O)NCc3ccco3)ccc2Sc2ccc(Cl)cc21 2.91 µM, CCOc1ccc(C(=O)c2cc([N+](=O)[O-])ccc2N2CCOCC2)cc1 0.116 µM, Oc1ccc(Nc2nc(-c3cccnc3)cs2)cc1 16.4 µM, CCCC1=Nc2cc(C(=O)NC3CCCCC3)ccc2Sc2ccc(C)cc21 0.259 µM, COc1cc(C2=NOC(C(=O)NCc3ccc(F)cc3)C2)cc(OC)c1OC (centres undefined) 4.61 µM, COc1ccc(C2=Nn3c(nnc3C3CCCCC3)SC2)cc1OC 2.31 µM, COc1cc(C(=O)N/N=C/c2sccc2C)cc(OC)c1OC 1.46 µM, CCOc1cc(-c2cc(-c3ccc(NC(C)=O)cc3)nc(N)c2C#N)ccc1O 20.6 µM, COc1ccc(NS(=O)(=O)c2cc(-c3cnc(C4CC4)o3)ccc2C)cc1 23.1 µM, Cc1ccc(C)c(NS(=O)(=O)c2ccc(-c3cnc(C4CC4)o3)cc2)c1 1.03 µM, NCCNC(=O)Cc1cccc(NC(=O)Cc2ccc(Nc3ncnc4c3ncn4[C@@H]3O[C@H](CO)[C@@H](O)[C@H]3O)cc2)c1 1.46 µM, CCOC(=O)Nc1ccc2nc(N3CCCCCC3)sc2c1 20.6 µM, COc1ccc(/C=C/C(=O)c2cc(F)ccc2OC(=O)c2ccccc2C)cc1OC 1.3 µM, O=C(Oc1ccc(F)cc1C(=O)/C=C/c1cccs1)c1cccc([N+](=O)[O-])c1 1.46 µM, C[C@H](Cc1ccccc1)Nc1ncnc2c1ncn2[C@@H]1O[C@H](CO)[C@@H](O)[C@H]1O 0.184 µM, C(=N\Nc1nc2ccccc2s1)/c1ccccn1 14.6 µM, CCOC(=O)c1[nH]c(C)c(C(=O)c2cc(F)ccc2F)c1C 11.6 µM, Cc1ccc(/C=N/NC(=O)c2cc(-c3ccncc3)nc3ccccc23)o1 5.17 µM, CCN(CC)c1ccc(-c2nn3c(-c4ccccc4OC)nnc3s2)cc1 1.46 µM, Cc1cc(NC(=O)CSc2nc3ccccc3c(=O)n2C2CCCC2)no1 4.61 µM, Cc1onc(-c2ccccc2)c1C(=O)Nc1cc(C(F)(F)F)ccc1N1CCOCC1 20.6 µM, CCC(=O)Nc1nonc1-c1nc2ccccc2n1Cc1cccc2ccccc12 2.91 µM, Cc1nc2ncccn2c1-c1csc(Nc2ccc(N(C)C)cc2)n1 7.31 µM, CCOC(=O)N1CCN(S(=O)(=O)c2ccc(C(=O)Nc3ccc(F)cc3F)cc2)CC1 20.6 µM, CC[C@]1(O)CC2CN(CCc3c([nH]c4ccccc34)[C@@](C(=O)OC)(c3cc4c(cc3OC)N(C=O)[C@H]3[C@@](O)(C(=O)OC)[C@H](OC(C)=O)[C@]5(CC)C=CCN6CC[C@]43[C@@H]65)C2)C1 (some centres undefined) 0.0517 µM

Potency, inactive:
Cc1cccc(OCCCN2C(=O)C(=O)c3cc(C)ccc32)c1, CCN(CC(=O)Nc1cc(Cl)ccc1C)C(=O)C1CC1, C=CCNC(=S)N/N=C/c1ccc(C(F)(F)F)cc1, O=C(OCC(=O)c1ccc[nH]1)c1ccc(Cl)c(Cl)c1, Cc1ccc(/C(C#N)=C\c2ccc(N3CCOCC3)o2)cc1, COc1ccc(S(N)(=O)=O)cc1C(=O)OCCCOC(=O)c1cc(S(N)(=O)=O)ccc1OC, CC(C)Sc1ccccc1C(=O)Nc1ccc2c(c1)n(C)c(=O)n2C, COc1ccccc1OCCCN1C(=O)C(=O)c2cccc(C)c21, C=CCn1c(O)c(N=NC(=S)Nc2ccccc2F)c2cc(S(=O)(=O)N3CCOCC3)ccc21, Cc1cccc(NS(=O)(=O)c2ccc(C3CCCCC3)cc2)n1, CCN(C(=O)c1cnc(NC(C)C)cc1C(F)(F)F)c1ccc(Cl)cc1Cl, O=C(Oc1ccc2ccc(OC(=O)N3CCOCC3)cc2c1)N1CCOCC1, Cc1cccc(OCCCC(=O)NNC(=O)c2cccc(N(C)C)c2)c1, COc1cc(/C=N/N(C)c2ccccc2)ccc1O, O=C(CSc1ncccc1C(=O)O)c1ccc2ccccc2c1, CCCCC(=O)NC(=S)Nc1nnn(CCC)n1, CCN(CC)S(=O)(=O)c1ccc(N/N=C(\C)c2ccc(OC)cc2O)nc1, COc1ccc(N(CC(=O)NC2CCCC2)C(=O)Cn2nnc(-c3ccc(OC)c(OC)c3)n2)c(OC)c1, CCN(CC)S(=O)(=O)c1ccc(N2CCOCC2)c(NC(=O)c2c3c(nc4ccccc24)CCC3)c1, O=C(NC(=S)NC1CCSC1=O)c1cccs1 (centres undefined), COc1cc2c(cc1OC)-c1cc(Nc3ccc(N(C)C)cc3)nc(=O)n1CC2, CCOC(=O)/C=C/C(=O)OCC(=O)Nc1ccc(OC)c(Cl)c1, CCOC(=O)c1[nH]c(C)c(C(=O)c2ccc(C)cc2)c1C, CC(C)(C)NNC(=S)Nc1cccc(F)c1, S=C(NCc1ccc2[nH]c3c(c2c1)CCCC3)Nc1ccccc1, Cn1c(=O)n(C)c2cc(NS(=O)(=O)c3ccc(Br)s3)ccc21, Cc1[nH]n(C(N)=S)c(=O)c1N=Nc1cccc(Cl)c1, Cc1cccc(C(=O)Oc2ccc(/C=N/O)cc2)c1, Cc1cccc(NC(=S)N/N=C/C(C)c2ccccc2)c1C (centres undefined), NC(=S)Nc1nc2ccccc2s1, C/C(=N/NC(=O)COc1cc(C)ccc1C(C)C)C(=O)O, COCCNC(=S)N/N=C(\C)c1ccccc1F, CNC(=S)N/N=C(\C)c1ccc(Cl)s1, CN1c2ccccc2Sc2cc(N)ccc21, Cc1ccc(-c2oc3ncnc(N)c3c2-c2ccc(C)cc2)cc1, O=C(CN1CCCc2ccccc21)N/N=C/c1ccccc1O, COC1=CC(=O)CC(C)C12Oc1c(Cl)c(OC)cc(OC)c1C2=O (centres undefined), CCCCN(C(=O)CSc1nc2ccccc2n1CC)C1CCS(=O)(=O)C1 (centres undefined), CCOc1cc(C(=O)N/N=C(\C)Cc2ccc(OC)cc2)cc(OCC)c1OCC, Nc1ncnc2c1ncn2[C@@H]1O[C@H](CNCc2ccc(-c3cc(C(F)(F)F)ccc3Cl)o2)[C@@H](O)[C@H]1O, COCCNC(=S)N/N=C(\C)c1ccc(Cl)c(Cl)c1Cl, COc1cc2c(cc1C1NC(=S)NC(C)=C1C(N)=O)CCCC2 (centres undefined), CCOc1ccccc1OCC(=O)N/N=C(\C)Cc1ccc(OC)cc1, Cn1c(=S)c2[nH]c(SCCN3CCCC3)nc2n(C)c1=O, NC(=S)NN=C1c2ccccc2-c2ccccc21, Cc1cccc(C)c1NC(=O)CNC(=O)CNC(=O)Cc1cccc2ccccc12, CCOC(=O)c1cnc(Nc2nc3ccccc3o2)nc1CSC(=S)N1CCCCC1, CS(=O)(=O)C1=C(O)C(=O)N(c2ccccc2)C1c1ccccc1 (centres undefined), CCNC(=S)N/N=C(\C)c1ccc(Cl)s1, C/C(=N\NC(N)=S)c1cc(-c2ccccc2)c(-c2ccccc2)s1, Cc1ccc(-n2cc(CNCCc3ncc(C)[nH]3)c(-c3ccc(F)cc3)n2)cc1, C/C(=N\NC(=O)COc1ccccc1-c1ccccc1)c1ccccn1, COc1cccc(CN2c3ccc(Br)cc3C(=O)CS2(=O)=O)c1, CC(C)(C)NNC(=S)Nc1cccc(C(F)(F)F)c1
